From PubChem BioAssay (NCI) come the findings set out here.

Compounds without any hit were thinned out: in the full panel of roughly 79,000, 15% have a hit. Values without a mark were called inactive. Calls of active or inactive are those of the source. No stated cut-off is given here; in the data, active means growth inhibition above about 70%; inactive means the rest.

The nature of test [1]: NCI Yeast Anticancer Drug Screen. Data for the rad50 strain (AID 155).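 Further: 0% = growth of vehicle-only cultures of the same strain.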 The settings on record: S. cerevisiae rad50 strain growth inhibition, stronger effect = higher value. Summed up: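 Yeast carrying a defined DNA repair defect were exposed to test compounds, and growth was compared with vehicle-treated controls to give percent inhibition.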
Test [2] in a line: NCI Yeast Anticancer Drug Screen. Data for the mec2-1 strain (AID 157). The settings on record: S. cerevisiae mec2-1 strain, stronger effect = higher value. Summed up: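 Readout is yeast growth inhibition, normalised to vehicle-treated controls, in the mec2-1 strain exposed to compound.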
A short description of test [3]: NCI Yeast Anticancer Drug Screen. Data for the sgs1 mgt1 strain (AID 161).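 Further: 0% = growth of cultures given vehicle only.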 Particulars: S. cerevisiae sgs1 mgt1 strain, stronger effect = higher value. Summed up:
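Percent growth inhibition was derived by comparing compound-exposed mutant yeast with vehicle-exposed cultures. The strain carries alterations in DNA damage repair.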

A short description of test [4]: NCI Yeast Anticancer Drug Screen. Data for the cln2 rad14 strain (AID 165).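 Further: 0% = growth equal to vehicle treated cultures.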 Particulars: S. cerevisiae cln2 rad14 strain, stronger effect = higher value. Summed up: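 Relative to vehicle controls, growth inhibition of compound-treated cln2 rad14 yeast was recorded.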
Test [5] is described as follows: NCI Yeast Anticancer Drug Screen. Data for the bub3 strain (AID 167). The settings on record: S. cerevisiae bub3 mutant strain, stronger effect = higher value. Summed up: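 Compounds were applied to a genetically altered yeast strain carrying a cell-cycle control defect. Growth inhibition was scored against vehicle-treated controls.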
The nature of test [6]: NCI Yeast Anticancer Drug Screen. Data for the mlh1 rad18 strain (AID 175). The settings on record: S. cerevisiae mlh1 rad18 strain growth inhibition, stronger effect = higher value. Summed up: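 Test agents were incubated with a yeast strain of defined genotype (DNA damage repair defect). Inhibition of growth was derived by comparison with vehicle-exposed cultures.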
Setting [7] is: at 5.0 µM (retest, dose inferred, filed as 0.5).
Setting [8] is: at 50.0 µM (retest, dose inferred, filed as 5.0).

Consider `N#CC1C(=O)NC(=O)CC1c1ccccc1` (stereo not given), for which the growth inhibition in test [1] (setting [7]) is 10%; in test [1] (setting [8]), 99% (active); in test [1] (at 50.0 µM), 99.2% (active); in test [2] (setting [7]) it was -10%; in test [2] (setting [8]), 99% (active); in test [2] (at 50.0 µM), 99.2% (active). Besides, the growth inhibition was 10% in test [3] (setting [7]); 99% (active) in test [3] (setting [8]); 99% (active) in test [3] (at 50.0 µM); 10% in test [4] (setting [7]); 99% (active) in test [4] (setting [8]); 99.3% (active) in test [4] (at 50.0 µM). The growth inhibition is 0% in test [5] (setting [7]); 99% (active) in test [5] (setting [8]); 99.3% (active) in test [5] (at 50.0 µM); 13% in test [6] (setting [7]); 99% (active) in test [6] (setting [8]); 99.2% (active) in test [6] (at 50.0 µM).

Regarding `COC(=O)C1C(C(=O)OC)C2(OC(c3ccc(Cl)cc3)=CC2=O)C12OC(c1ccc(Cl)cc1)=CC2=O` (stereo not given), the growth inhibition in test [1] (setting [7]) is 2%; in test [1] (setting [8]), 74% (active); in test [1] (at 50.0 µM), 89.8% (active); in test [2] (setting [7]), 12%; in test [2] (setting [8]), 99% (active); in test [2] (at 50.0 µM), 92% (active). In addition, the growth inhibition is 12% in test [3] (setting [7]); 96% (active) in test [3] (setting [8]); 90% (active) in test [3] (at 50.0 µM); 4% in test [4] (setting [7]); 63% in test [4] (setting [8]); 89.8% (active) in test [4] (at 50.0 µM). The growth inhibition was -1% in test [5] (setting [7]); 90% (active) in test [5] (setting [8]); 92% (active) in test [5] (at 50.0 µM); 13% in test [6] (setting [7]); 98% (active) in test [6] (setting [8]); 87.2% (active) in test [6] (at 50.0 µM).

For the compound `O=[N+]([O-])c1ccccc1N=Nc1c(O)[nH]c2cccc(C(F)(F)F)c12`, the growth inhibition in test [1] (setting [7]) was 50%; in test [1] (setting [8]) it was 86% (active); in test [1] (at 50.0 µM), 93.9% (active); in test [2] (setting [7]), 52%; in test [2] (setting [8]), 81% (active); in test [2] (at 50.0 µM), 18.5%. Further, the growth inhibition in test [3] (setting [7]) was 60%; in test [3] (setting [8]), 90% (active); in test [3] (at 50.0 µM), 83.5% (active); in test [4] (setting [7]) it was -60%; in test [4] (setting [8]) it was 92% (active); in test [4] (at 50.0 µM), 50.2%. Moreover, the growth inhibition in test [5] (setting [7]) is 47%; in test [5] (setting [8]), 77% (active); in test [5] (at 50.0 µM), 46.5%; in test [6] (setting [7]), 84% (active); in test [6] (setting [8]), 97% (active); in test [6] (at 50.0 µM), 95.1% (active).

Regarding `CN(C)CCCC(C#N)(CCCN(C)C)c1ccccc1`, the growth inhibition in test [1] (setting [7]) was 15%; in test [1] (setting [8]), -2%; in test [1] (at 50.0 µM) it was 15%; in test [2] (setting [7]) it was -1%; in test [2] (setting [8]) it was 5%; in test [2] (at 50.0 µM) it was -2.05%. For the same compound, the growth inhibition in test [3] (setting [7]) is 6%; in test [3] (setting [8]), 0%; in test [3] (at 50.0 µM) it was 10.6%; in test [4] (setting [7]), -2%; in test [4] (setting [8]) it was 6%; in test [4] (at 50.0 µM), -51.6%. Moreover, the growth inhibition in test [5] (setting [7]) was -3%; in test [5] (setting [8]) it was -1%; in test [5] (at 50.0 µM) it was -18.5%; in test [6] (setting [7]) it was -3%; in test [6] (setting [8]), 8%; in test [6] (at 50.0 µM) it was 31.4%.

With `Cc1ccc(C2SCC(=O)N2c2ccc(-n3c(-c4ccccc4)nc4ccccc4c3=O)cc2)cc1` (stereo not given), the growth inhibition in test [1] (setting [7]) was -16%; in test [1] (setting [8]), 90% (active); in test [1] (at 50.0 µM), 75.3% (active); in test [2] (setting [7]) it was -8%; in test [2] (setting [8]), 55%; in test [2] (at 50.0 µM), 67.5%. Besides, the growth inhibition in test [3] (setting [7]) is -10%; in test [3] (setting [8]), 81% (active); in test [3] (at 50.0 µM), 77.2% (active); in test [4] (setting [7]) it was -16%; in test [4] (setting [8]) it was 87% (active); in test [4] (at 50.0 µM) it was 83.2% (active). The growth inhibition in test [5] (setting [7]) is -24%; in test [5] (setting [8]) it was 74% (active); in test [5] (at 50.0 µM), 72.7% (active); in test [6] (setting [7]) it was -8%; in test [6] (setting [8]) it was 88% (active); in test [6] (at 50.0 µM), 79.8% (active).

Turning to `CCCCNC(=O)OCCN=C1c2ccccc2C(Br)C(Br)c2ccccc21` (stereo not given), the growth inhibition in test [1] (setting [7]) was 5%; in test [1] (setting [8]) it was 37%; in test [1] (at 50.0 µM) it was 98.4% (active); in test [2] (setting [7]) it was 2%; in test [2] (setting [8]), 23%; in test [2] (at 50.0 µM), 98.5% (active). Besides, the growth inhibition was -5% in test [3] (setting [7]); 21% in test [3] (setting [8]); 97.3% (active) in test [3] (at 50.0 µM); 7% in test [4] (setting [7]); 20% in test [4] (setting [8]); 97.8% (active) in test [4] (at 50.0 µM). Moreover, the growth inhibition in test [5] (setting [7]) was 9%; in test [5] (setting [8]), 28%; in test [5] (at 50.0 µM), 97.8% (active); in test [6] (setting [7]), 13%; in test [6] (setting [8]) it was 74% (active); in test [6] (at 50.0 µM), 98.5% (active).

With `COc1ccc(CCC2(C)OCCC(C)O2)cc1` (stereo not given), the growth inhibition is 12% in test [1] (setting [7]); 92% (active) in test [1] (setting [8]); -13.5% in test [1] (at 50.0 µM); 13% in test [2] (setting [7]); 96% (active) in test [2] (setting [8]); -6.35% in test [2] (at 50.0 µM). In addition, the growth inhibition in test [3] (setting [7]) was 16%; in test [3] (setting [8]), 91% (active); in test [3] (at 50.0 µM), -4.35%; in test [4] (setting [7]), 10%; in test [4] (setting [8]) it was 95% (active); in test [4] (at 50.0 µM), 28.6%. In addition, the growth inhibition in test [5] (setting [7]) was -3%; in test [5] (setting [8]), 76% (active); in test [5] (at 50.0 µM), -16.1%; in test [6] (setting [7]) it was 19%; in test [6] (setting [8]), 94% (active); in test [6] (at 50.0 µM), -26.8%.

On to `CCN(CC)c1cc(Nc2c3ccc(Cl)cc3nc3cc(Cl)ccc23)ccc1O`, for which the growth inhibition is 1% in test [1] (setting [7]); 4% in test [1] (setting [8]); 34.5% in test [1] (at 50.0 µM); -39% in test [2] (setting [7]); -3% in test [2] (setting [8]); -11.2% in test [2] (at 50.0 µM). Besides, the growth inhibition in test [3] (setting [7]) is -3%; in test [3] (setting [8]) it was -4%; in test [3] (at 50.0 µM) it was -4.35%; in test [4] (setting [7]), -6%; in test [4] (setting [8]), -3%; in test [4] (at 50.0 µM), 71.7% (active). In addition, the growth inhibition is -5% in test [5] (setting [7]); -10% in test [5] (setting [8]); 0.75% in test [5] (at 50.0 µM); 0% in test [6] (setting [7]); -2% in test [6] (setting [8]); -0.95% in test [6] (at 50.0 µM).

On to `NC(=O)NC(=O)N/N=C/c1ccc([N+](=O)[O-])o1`, for which the growth inhibition was 2% in test [1] (setting [7]); 25% in test [1] (setting [8]); 74.8% (active) in test [1] (at 50.0 µM); 1% in test [2] (setting [7]); 20% in test [2] (setting [8]); 22.9% in test [2] (at 50.0 µM). The growth inhibition in test [3] (setting [7]) was 5%; in test [3] (setting [8]), 27%; in test [3] (at 50.0 µM), 68.2%; in test [4] (setting [7]), -1%; in test [4] (setting [8]), 12%; in test [4] (at 50.0 µM) it was 38%. For the same compound, the growth inhibition in test [5] (setting [7]) was -5%; in test [5] (setting [8]), 17%; in test [5] (at 50.0 µM) it was 27.2%; in test [6] (setting [7]), 4%; in test [6] (setting [8]), 40%; in test [6] (at 50.0 µM) it was 61.5%.

With `CC1=C(C(=O)Nc2ccccc2Cl)C(c2cccc([N+](=O)[O-])c2)C(C(=O)Nc2ccccc2Cl)=C(C)N1`, the growth inhibition was -12% in test [1] (setting [7]); 53% in test [1] (setting [8]); 11.8% in test [1] (at 50.0 µM); 27% in test [2] (setting [7]); 67% in test [2] (setting [8]); 30.2% in test [2] (at 50.0 µM). Moreover, the growth inhibition was -10% in test [3] (setting [7]); 51% in test [3] (setting [8]); 20.4% in test [3] (at 50.0 µM); 11% in test [4] (setting [7]); 61% in test [4] (setting [8]); 1.9% in test [4] (at 50.0 µM). Further, the growth inhibition in test [5] (setting [7]) is 21%; in test [5] (setting [8]) it was 80% (active); in test [5] (at 50.0 µM) it was 27.9%; in test [6] (setting [7]), 13%; in test [6] (setting [8]), 63%; in test [6] (at 50.0 µM), 13.3%.
